# Among all 310,000 compounds or so, about 14,000 (4.5%) showed an effect of 50% or more. Effects have a minus sign here. Shown is part of a subset that was picked to be rich in strong results.
# Biological target: human ether-à-go-go-related gene (hERG) potassium channel (human, UniProt Q12809)
# Assay: primary screen, population patch clamp on CHO cells stably expressing hERG; higher = less effect of the substance
# 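Note: peak tail current of the secondary pulse compared with the same well before compound.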
# Chain of human ether-à-go-go-related gene (hERG) potassium channel (Q12809 whole entry, looked up): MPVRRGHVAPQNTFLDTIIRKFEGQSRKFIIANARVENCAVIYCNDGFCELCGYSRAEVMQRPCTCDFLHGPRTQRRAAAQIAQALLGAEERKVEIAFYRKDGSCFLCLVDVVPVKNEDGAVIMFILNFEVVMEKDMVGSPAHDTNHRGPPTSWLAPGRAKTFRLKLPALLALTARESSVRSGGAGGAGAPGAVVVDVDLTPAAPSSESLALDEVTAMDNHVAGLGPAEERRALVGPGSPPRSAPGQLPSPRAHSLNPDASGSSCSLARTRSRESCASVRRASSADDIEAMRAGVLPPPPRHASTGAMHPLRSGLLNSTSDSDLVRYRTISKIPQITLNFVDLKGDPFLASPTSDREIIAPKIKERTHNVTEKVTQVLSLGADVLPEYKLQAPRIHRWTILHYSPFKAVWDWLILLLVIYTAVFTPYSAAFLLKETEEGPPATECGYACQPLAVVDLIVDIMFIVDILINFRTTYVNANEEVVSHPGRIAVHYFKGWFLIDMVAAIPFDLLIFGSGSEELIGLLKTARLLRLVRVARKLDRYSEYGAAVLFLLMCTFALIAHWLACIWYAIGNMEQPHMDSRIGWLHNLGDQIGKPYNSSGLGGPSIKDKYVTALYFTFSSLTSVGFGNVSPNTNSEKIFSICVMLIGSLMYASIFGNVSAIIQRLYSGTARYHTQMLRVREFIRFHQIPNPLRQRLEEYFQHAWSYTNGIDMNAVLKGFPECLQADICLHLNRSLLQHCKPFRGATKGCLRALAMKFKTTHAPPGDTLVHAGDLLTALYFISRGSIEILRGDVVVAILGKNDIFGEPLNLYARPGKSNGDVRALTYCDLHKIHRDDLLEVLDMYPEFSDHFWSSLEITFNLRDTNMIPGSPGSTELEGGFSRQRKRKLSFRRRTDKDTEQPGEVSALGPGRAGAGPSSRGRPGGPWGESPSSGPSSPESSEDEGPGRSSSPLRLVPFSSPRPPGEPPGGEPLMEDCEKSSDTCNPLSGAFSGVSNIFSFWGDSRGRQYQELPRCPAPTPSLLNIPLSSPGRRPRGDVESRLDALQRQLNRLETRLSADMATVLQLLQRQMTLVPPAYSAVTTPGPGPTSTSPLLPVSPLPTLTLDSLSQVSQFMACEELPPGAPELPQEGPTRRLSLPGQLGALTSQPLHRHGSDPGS
row,SMILES,"hERG current change (%, negative = inhibition) at 10uM"
1,CN(C/C=C/c1ccccc1)C1CCCCC1,-21.7%
2,CN1CCN(c2nnc(-c3ccc(Cl)cc3)c3ccccc23)CC1,-45.7%
3,COc1ccc(OC)c(N(CC(=O)NCCSC2CCCCC2)S(=O)(=O)c2ccccc2)c1,16%
4,CC(C)N1CCN(Cc2ccc(-c3ccccc3Cl)o2)CC1CCO (stereo not shown),-54.8%
5,Fc1ccccc1NC(=S)N1CCN(C/C=C/c2ccccc2)CC1,-23.4%
6,COc1ccc(OCCCCN2CCC(C)CC2)cc1.O=C(O)C(=O)O,-29%
7,CCc1cccc(CC)c1NC(=O)C1SC(=Nc2ccccc2C)C(c2nc3ccccc3s2)=C1N (stereo not shown),29.1%
8,CC(=O)N=c1c(C#N)cc2c(=O)n3cccc(C)c3nc2n1CCCOC(C)C,-50.4%
9,CC1CCCCN1C(=O)C1CCN(c2nc(-c3ccccc3)nc3c2CCC3)CC1 (stereo not shown),-42.4%
10,O=C1c2ccccc2C(=O)C1(CO)c1ccc(OC(F)F)cc1,18.3%
11,COc1cc2c(cc1OC)C(C(=O)NCc1cccnc1)C(c1cccnc1)N(C)C2=O (stereo not shown),9.05%
12,COc1cc(NC(=S)NCCSc2ccc(C)cc2)cc(OC)c1,-1.01%
13,CCOCCCNCC(=O)Nc1ccc(OC(F)(F)F)cc1.Cl,-56.4%
14,COCCn1c(SCC#N)nnc1-c1ccc2c(c1)OCO2,-24.2%
15,CCN(CC(=O)NCc1ccc(Cl)cc1)C(=O)c1cc2ccccc2o1,-32.2%
16,O=c1[nH]c(=S)[nH]c(O)c1N=Nc1cccc(S(=O)(=O)N2CCOCC2)c1,9.03%
17,Cc1cc(C(=O)NCCCOC(C)C)c2ccccc2n1,-7.22%
18,O=C(COC(=O)c1ccccn1)Nc1ccccc1OC(F)F,6.71%
19,CC1CCc2nn(CC(=O)NCCCN3CCCC3=O)cc2C1 (stereo not shown),10.2%
20,O=C(COc1ccc(C(=O)c2ccccc2)cc1)NC1CCCCCC1,-21.9%
21,COc1ccc([C@@H]2[C@@H]3C(=O)N(C(C)(C)C)C(=O)[C@@H]3[C@]3(Cc4ccccc4)C(=O)N(c4ccc(C)cc4)C(=O)N23)cc1,2.04%
22,Cc1cc(C(=O)OCC(=O)NCc2ccco2)c(C)n1-c1ccc(F)cc1,-28.3%
23,Cc1cc(=O)[nH]c2c(C)cc(S(=O)(=O)N3CCCCC3)cc12,4.69%
24,Cl.N=c1n(Cc2ccccc2Cl)c2ccccc2n1CC(O)c1ccco1 (stereo not shown),-56.7%
25,COCCN1CCN(Cc2cn[nH]c2-c2cc3ccccc3o2)CC1,-6.62%

# — PMC4336329 (PLoS ONE, 2015)
